{"source": "PubChem BioAssay", "key": {"[1]": {"test": "rapamycin-like changes in RPL19A-GFP expression – cell-based, S. cerevisiae, multiplex flow cytometry, primary screen (AID 1862; in the data active = percent of DMSO control GFP below about 86%;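 also: lower values mimic rapamycin by blocking the RPL19A rise seen in DMSO cells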)", "details": "S. cerevisiae RPL19A-GFP strain, flow cytometry fluorescence, 3 h; at 10 µM; stronger effect = lower value"}, "[2]": {"test": "TOR pathway GLN3 branch reporter MEP2-GFP changes – S. cerevisiae, multiplex flow cytometry, primary screen (AID 1867;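 active = GFP response, as percent of the DMSO control, above the screen-wide mean plus 3 SD, about 139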;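 also: median GFP channel fluorescence of barcode-gated MEP2-GFP cells measured by flow cytometry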)", "details": "S. cerevisiae MEP2-GFP strain, 3 h, at 10 µM, stronger effect = higher value, 100% means same as DMSO wells"}, "[3]": {"test": "TOR pathway RTG branch CIT2 reporter changes – S. cerevisiae, GFP fusion, multiplex flow cytometry, primary screen (AID 1870;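 active = percent response above a set limit, the screen-wide mean plus 3 SD, cut at about 130% in these data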;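 also: barcoded CIT2-GFP strain pooled with four other GFP strains with rapamycin as positive control; median GFP fluorescence per well over plate mean of DMSO wells so 100% = DMSO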)", "details": "S. cerevisiae CIT2-GFP expression, 3 h, at 10 µM, stronger effect = higher value"}, "[4]": {"test": "TOR pathway LAP4-GFP level changes – S. cerevisiae, multiplex flow cytometry, primary screen (AID 1873;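 active = GFP signal, as percent of the solvent control, above the screen mean plus 3 SD, about 149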)", "details": "S. cerevisiae LAP4-GFP expression, 3 h, at 10 µM, stronger effect = higher value"}, "[5]": {"test": "yeast AGP1-GFP level changes, GLN3 branch – cell-based, multiplex flow cytometry, S. cerevisiae, primary screen (AID 1887;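 active = GFP signal above the screen-wide mean plus 3 SD, that is over about 124.5% of the solvent control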;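 also: AGP1-GFP fusion strain of S. cerevisiae within a five-strain barcoded multiplex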)", "details": "3 h, at 10 µM, stronger effect = higher value"}, "[6]": {"test": "hit retest on RPL19A-GFP reporter strain – cell-based, S. cerevisiae, flow cytometry, cherry picks, mother/daughter gates, confirmation (AID 2270;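 active = GFP response below 50% of the DMSO control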)", "details": "3 h, at 10 µM, stronger effect = lower value, 100 = same GFP as DMSO wells"}, "[7]": {"test": "yeast TOR pathway reporter LAP4-GFP change – cell-based, cherry picks, flow cytometry, mother/daughter gates, confirmation (AID 2271);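 also: ratio of sample to DMSO plate mean so 100% equals DMSO level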", "details": "S. cerevisiae LAP4-GFP strain, 3 h, at 10 µM, stronger effect = higher value, 100 means same as DMSO control"}, "[8]": {"test": "TOR pathway reporter MEP2-GFP, retest of hits – S. cerevisiae, flow cytometry GFP, cherry picks, confirmation (AID 2272;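 active = GFP response above 150% of the DMSO control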;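 also: ratio of well signal to plate DMSO mean so 100% equals DMSO level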)", "details": "S. cerevisiae MEP2-GFP strain, 3 h, at 10 µM, stronger effect = higher value"}, "[9]": {"test": "TOR pathway CIT2 reporter hit retest – S. cerevisiae, GFP fusion, cherry picks, mother/daughter gates, confirmation (AID 2274;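 active = GFP response above 150% of the DMSO level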)", "details": "S. cerevisiae CIT2-GFP strain, flow cytometry, 3 h, at 10 µM, stronger effect = higher value"}, "[10]": {"test": "reduced mouse 2C T cell binding to pMHC/ICAM-1 vesicles – MLPCN validation set, flow cytometry, LFA-1/ICAM-1 modulator project, pilot screen (AID 2523;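 active = response below a set limit, under 55% cells CD8-positive and vesicle-bound, and CD8 cells' 90th-percentile brightness under 279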;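 as to vesicle binding response: mean PE anti-B7-1 fluorescence of CD8+ cells relative to row control; 100% = QL9-loaded vesicles with DMSO vehicle in the same plate row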)", "details": "2C mouse CD8+ T cells, at 7 µM, stronger effect = lower value; double positive events: measured here: CD8+/vesicle+ event percentage"}, "[11]": {"molecular_target": "Regulator of G-protein signaling 16 (Homo sapiens) (UniProt O15492)", "test": "small molecules altering RGS protein interactions with GNAO1 – biochemical, multiplexed beads, flow cytometry, RGS4/7/8/16/19, primary screen (AID 1504);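 also: fluorescently labeled Galpha-o bound to GDP with aluminium fluoride binding biotinylated RGS beads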", "details": "multiplexed bead flow cytometry, measured here: RGS16 interaction, at 10 µM"}, "[12]": {"molecular_target": "Regulator of G-protein signaling 19 (Homo sapiens) (UniProt P49795)", "test": "small molecules altering RGS protein interactions with GNAO1 – biochemical, multiplexed beads, flow cytometry, RGS4/7/8/16/19, primary screen (AID 1504)", "details": "multiplexed bead flow cytometry, measured here: RGS19 interaction, at 10 µM"}, "[13]": {"molecular_target": "Regulator of G-protein signaling 7 (Homo sapiens) (UniProt P49802)", "test": "small molecules altering RGS protein interactions with GNAO1 – biochemical, multiplexed beads, flow cytometry, RGS4/7/8/16/19, primary screen (AID 1504)", "details": "multiplexed bead flow cytometry, measured here: RGS7 interaction, at 10 µM"}, "[14]": {"molecular_target": "Regulator of G-protein signaling 8 (Homo sapiens) (UniProt P57771)", "test": "small molecules altering RGS protein interactions with GNAO1 – biochemical, multiplexed beads, flow cytometry, RGS4/7/8/16/19, primary screen (AID 1504)", "details": "multiplexed bead flow cytometry, measured here: RGS8 interaction, at 10 µM"}, "[15]": {"test": "interference with biotin-avidin bead interaction – biochemical, flow cytometry, bead-based, counter-screen for RGS protein interaction modulators (AID 1783;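 active = inhibition above 50%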;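 also: median green fluorescence of gated singlet beads compared with DMSO control wells; 0% = DMSO wells and 100% = complete loss of bead fluorescence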)", "details": "streptavidin beads, fluorescein-biotin binding; at 10 µM, stronger effect = higher value"}, "[16]": {"molecular_target": "Guanine nucleotide-binding protein G(o) subunit alpha (Homo sapiens) (UniProt P09471)", "sequence (P09471 whole entry, looked up)": "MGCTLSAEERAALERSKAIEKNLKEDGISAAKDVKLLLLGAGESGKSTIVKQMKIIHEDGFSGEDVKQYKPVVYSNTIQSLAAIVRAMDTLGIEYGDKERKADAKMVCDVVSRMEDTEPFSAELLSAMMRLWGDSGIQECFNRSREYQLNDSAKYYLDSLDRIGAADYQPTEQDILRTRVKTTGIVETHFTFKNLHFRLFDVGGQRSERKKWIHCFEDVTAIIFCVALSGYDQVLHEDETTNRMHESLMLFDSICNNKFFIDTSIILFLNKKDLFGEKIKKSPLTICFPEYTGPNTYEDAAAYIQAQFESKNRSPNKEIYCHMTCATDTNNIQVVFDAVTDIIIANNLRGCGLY", "test": "retest of RGS8-Galphao interaction hits – biochemical, multiplexed bead flow cytometry, single concentration, confirmation (AID 1836; in the data active = binding response below about 72% or above about 130%; inactive = in between;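 also: Galphao activated as GDP AlF4 complex before binding bead RGS8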)", "details": "bead-based flow cytometry RGS8-Galphao binding, fluorescence; at 10 µM; actives lie on both sides"}, "[17]": {"molecular_target": "Guanine nucleotide-binding protein G(o) subunit alpha (Homo sapiens) (UniProt P09471)", "test": "retest of RGS7-Galphao interaction hits – biochemical, multiplexed bead flow cytometry, single concentration, confirmation (AID 1837; in the data active = response below about 75% or above about 130%; inactive = in between;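 also: fluorescent Galphao activated with GDP and aluminum fluoride binding bead-coupled RGS7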)", "details": "bead-based flow cytometry RGS7-Galphao binding; at 10 µM; actives lie on both sides"}, "[18]": {"molecular_target": "Regulator of G-protein signaling 16 (Homo sapiens) + Guanine nucleotide-binding protein G(o) subunit alpha (Homo sapiens) (UniProt O15492+P09471)", "sequence (O15492 whole entry, looked up)": "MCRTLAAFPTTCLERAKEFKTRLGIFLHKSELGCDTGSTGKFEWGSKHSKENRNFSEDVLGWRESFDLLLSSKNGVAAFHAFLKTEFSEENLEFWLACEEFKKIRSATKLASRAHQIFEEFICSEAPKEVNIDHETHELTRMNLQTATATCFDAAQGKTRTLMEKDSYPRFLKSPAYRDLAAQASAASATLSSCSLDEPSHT", "sequence (P09471 whole entry, looked up)": "as the sequence (P09471 whole entry, looked up) above", "test": "RGS16 and Galphao interaction regulators – biochemical, single concentration, multiplexed bead flow cytometry, confirmation (AID 1838; in the data active = response below about 74% or above about 130%; inactive = in between;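 also: Galphao activated as the GDP aluminium fluoride complex binding bead-coupled RGS16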)", "details": "bead-based flow cytometry, at 10 µM, actives lie on both sides"}, "[19]": {"molecular_target": "Guanine nucleotide-binding protein G(o) subunit alpha (Homo sapiens) (UniProt P09471)", "test": "RGS4 and Galphao interaction regulators – biochemical, single concentration, multiplexed bead flow cytometry, confirmation (AID 1840; in the data active = binding response below about 74% or above about 130%; inactive = in between)", "details": "at 10 µM, actives lie on both sides"}, "[20]": {"molecular_target": "Guanine nucleotide-binding protein G(o) subunit alpha (Homo sapiens) + Regulator of G-protein signaling 19 (Homo sapiens) (UniProt P09471+P49795)", "sequence (P09471 whole entry, looked up)": "as above", "sequence (P49795 whole entry, looked up)": "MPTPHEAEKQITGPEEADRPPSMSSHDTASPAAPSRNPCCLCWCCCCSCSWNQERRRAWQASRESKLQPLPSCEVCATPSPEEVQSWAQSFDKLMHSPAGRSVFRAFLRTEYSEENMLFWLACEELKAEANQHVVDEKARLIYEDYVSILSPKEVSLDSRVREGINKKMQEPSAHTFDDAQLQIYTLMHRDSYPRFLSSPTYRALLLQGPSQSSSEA", "test": "RGS19 interaction with Gαo, hit retest – biochemical, single point, multiplexed bead flow cytometry, confirmation (AID 1841; in the data active = response below about 50% or above about 160%; inactive = in between;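 also: 100% = no compound control and 0% = blank background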)", "details": "bead-based flow cytometry RGS19-Galphao binding; at 10 µM; actives lie on both sides"}, "[21]": {"details": "measured here: daughter cell gate"}, "[22]": {"details": "measured here: mother cell gate"}, "[23]": {"details": "measured here: daughter cell gate response"}, "[24]": {"details": "measured here: mother cell gate response"}}, "note": "Results filed as inconclusive are left out. Some of the results follow. Calls of active or inactive are those of the source.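 The calls were made as follows, unless noted: active = GFP response above 150% of the DMSO control; inconclusive = fewer than 70 events counted in any yeast strain; inactive = the rest.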", "data": [{"smiles": "CC(NCCc1ccc(O)cc1)C(O)c1ccc(O)cc1", "note": "(centres undefined)", "values": [{"measurement": "percent of DMSO control GFP", "setting": "[1]", "result": "92.4% (inactive)"}, {"measurement": "GFP response vs DMSO", "setting": "[2]", "result": "144% (active)"}, {"measurement": "percent response of DMSO control", "setting": "[3]", "result": "91.3% (inactive)"}, {"measurement": "GFP response vs DMSO", "setting": "[4]", "result": "80.9% (inactive)"}, {"measurement": "GFP response, % of DMSO", "setting": "[5]", "result": "93.1% (inactive)"}, {"measurement": "GFP response vs DMSO", "setting": "[6]", "result": "93% (inactive)"}, {"measurement": "GFP response vs DMSO", "setting": "[6]; [21]", "result": 91.6, "unit": "%"}, {"measurement": "GFP response vs DMSO", "setting": "[6]; [22]", "result": 94.1, "unit": "%"}, {"measurement": "GFP response relative to DMSO", "setting": "[7]", "result": "97.9% (inactive)"}, {"measurement": "GFP response relative to DMSO", "setting": "[7]; [23]", "result": 96, "unit": "%"}, {"measurement": "GFP response relative to DMSO", "setting": "[7]; [24]", "result": 98.3, "unit": "%"}, {"measurement": "GFP response vs DMSO", "setting": "[8]", "result": "100% (inactive)"}, {"measurement": "GFP response, % of DMSO", "setting": "[9]", "result": "101% (inactive)"}, {"measurement": "GFP response, % of DMSO", "setting": "[9]; [21]", "result": 101, "unit": "%"}, {"measurement": "GFP response, % of DMSO", "setting": "[9]; [22]", "result": 103, "unit": "%"}, {"measurement": "double positive events", "setting": "[10]", "result": 59, "unit": "%"}, {"measurement": "vesicle binding response", "setting": "[10]", "result": "174% (inactive)"}]}, {"smiles": "Cc1cc(C)cc(N(CC(=O)Nc2c(C)n(C)n(-c3ccccc3)c2=O)S(C)(=O)=O)c1", "values": [{"measurement": "RGS16–Galpha-o binding response", "setting": "[11]", "result": -28.4, "unit": "%"}, {"measurement": "RGS19–Galpha-o binding response", "setting": "[12]", "result": 156, "unit": "%"}, {"measurement": "RGS7–Galpha-o binding response", "setting": "[13]", "result": -21.3, "unit": "%"}, {"measurement": "RGS8–Galpha-o binding response", "setting": "[14]", "result": 1.54, "unit": "%"}, {"measurement": "inhibition", "setting": "[15]", "result": "-0.5% (inactive)"}, {"measurement": "binding response (% of control)", "setting": "[16]", "result": "104% (inactive)"}, {"measurement": "response (percent of control binding)", "setting": "[17]", "result": "104% (inactive)"}, {"measurement": "response (% of control binding)", "setting": "[18]", "result": "108% (inactive)"}, {"measurement": "binding response (% of control)", "setting": "[19]", "result": "103% (inactive)"}, {"measurement": "response (percent of control binding)", "setting": "[20]", "result": "108% (inactive)"}]}, {"smiles": "O=[N+]([O-])c1cccc2cn[nH]c12", "values": [{"measurement": "percent of DMSO control GFP", "setting": "[1]", "result": "94.4% (inactive)"}, {"measurement": "GFP response vs DMSO", "setting": "[2]", "result": "155% (active)"}, {"measurement": "percent response of DMSO control", "setting": "[3]", "result": "114% (inactive)"}, {"measurement": "GFP response vs DMSO", "setting": "[4]", "result": "91.3% (inactive)"}, {"measurement": "GFP response, % of DMSO", "setting": "[5]", "result": "94.2% (inactive)"}, {"measurement": "GFP response vs DMSO", "setting": "[6]", "result": "97.3% (inactive)"}, {"measurement": "GFP response vs DMSO", "setting": "[6]; [21]", "result": 96.4, "unit": "%"}, {"measurement": "GFP response vs DMSO", "setting": "[6]; [22]", "result": 95.2, "unit": "%"}, {"measurement": "GFP response relative to DMSO", "setting": "[7]", "result": "98.9% (inactive)"}, {"measurement": "GFP response relative to DMSO", "setting": "[7]; [23]", "result": 97.5, "unit": "%"}, {"measurement": "GFP response relative to DMSO", "setting": "[7]; [24]", "result": 99.5, "unit": "%"}, {"measurement": "GFP response vs DMSO", "setting": "[8]", "result": "106% (inactive)"}, {"measurement": "GFP response, % of DMSO", "setting": "[9]", "result": "103% (inactive)"}, {"measurement": "GFP response, % of DMSO", "setting": "[9]; [21]", "result": 101, "unit": "%"}, {"measurement": "GFP response, % of DMSO", "setting": "[9]; [22]", "result": 103, "unit": "%"}, {"measurement": "double positive events", "setting": "[10]", "result": 51.9, "unit": "%"}, {"measurement": "vesicle binding response", "setting": "[10]", "result": "56% (active)"}]}]}
